The results in this text go back to PubChem BioAssay (Tox21).

The nature of test [1]: qHTS assay to test for compound auto fluorescence at 535 nm (green) in HEK293 cells (AID 720680). Background: qHTS replaces the single test concentration by a dilution series.
Test [2] can be described thus: qHTS assay to test for compound auto fluorescence at 460 nm (blue) in HEK293 cell free culture (AID 720681). An outline of the steps:
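Blue fluorescence (Ex 405/Em 460 nm, triamterene-equivalent) was read immediately after pin transfer of compound or DMSO into medium (DMEM, 10% FBS) without cells.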

Test [3] can be described thus: qHTS assay to test for compound auto fluorescence at 535 nm (green) in HEK293 cell free culture (AID 720682). An outline of the steps: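 No cells present: wells hold DMEM supplemented with 10% FBS, into which compound or vehicle is pinned. Green emission is then recorded (485 nm excitation, 535 nm emission) and scaled to fluorescein.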
Test [4] can be described thus: qHTS assay to test for compound auto fluorescence at 590 nm (red) in HEK293 cell free culture (AID 720683). An outline of the steps: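 Red-channel autofluorescence of compounds in culture medium (DMEM, 10% FBS), no cells, measured at 540/590 nm. Rose Bengal sodium is the reference fluorophore for equivalence.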
A short description of test [5]: qHTS assay to test for compound auto fluorescence at 590 nm (red) in HepG2 cell free culture (AID 720684). Summed up:
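Plate contents were MEM with 10% FBS plus test compound or DMSO, no cells. Fluorescence was recorded with 540 nm excitation and 590 nm emission.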

A short description of test [6]: qHTS assay to test for compound auto fluorescence at 460 nm (blue) in HepG2 cell free culture (AID 720685). Summed up: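 Compound (23 nL) or DMSO pinned into cell-free MEM with 10% FBS; blue fluorescence read at 405/460 nm excitation/emission, expressed as auto-fluorescence equivalency to triamterene.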
Test [7] in a line: qHTS assay to test for compound auto fluorescence at 535 nm (green) in HepG2 cell free culture (AID 720686).
Test [8] in a line: qHTS assay to test for compound auto fluorescence at 460 nm (blue) in HepG2 cells (AID 720687). Summed up:
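Blue-channel autofluorescence (Ex/Em 405/460 nm, triamterene-equivalent) was measured after 1 hr compound exposure at 37 C, 5% CO2. Cells were HepG2, plated overnight at 37 C in MEM plus 10% FBS.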

For test [9], the target named is Glucocorticoid receptor (Homo sapiens) (UniProt P04150). Briefly: qHTS assay to identify small molecule agonists of the glucocorticoid receptor (GR) signaling pathway (AID 720691; active = well fitted activation curve with a large enough effect in the signal ratio in the repeat runs, not every such curve was filed as active; the % refers to the signal ratio). Summed up: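 Reporter read-out: fluorescence intensity following 2 h room-temperature LiveBLAzer B/G FRET substrate loading. Prior step: GR-bla HeLa cells held 4 h, then treated 18 h at 37 C.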

Test [10] has the same target. Description: qHTS assay to identify small molecule antagonists of the glucocorticoid receptor (GR) signaling pathway (AID 720692; active = well fitted inhibition curve with a large enough effect in the signal ratio in the repeat runs, not every such curve was filed as active; the % refers to the signal ratio). An outline of the steps:
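Dexamethasone (5 nM final) stimulated a stably integrated GRE-beta-lactamase reporter in HeLa cells during 18 h co-incubation with compounds; signal was quantified as fluorescence intensity of B/G FRET substrate after 2 h.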

A short description of test [11]: qHTS assay to identify small molecule antagonists of the glucocorticoid receptor (GR) signaling pathway - cell viability counter screen (AID 720693). Also: nearly all actives have a fitted effect of over 55% in size.
Test [12] is described as follows: qHTS assay for identifying genotoxic compounds that show differential cytotoxicity against isogenic chicken DT40 cell lines with known DNA damage response pathways - wild type cell line (AID 743012). Also: nearly all actives have a fitted effect of over 60% in size. Also: potency is read from the fitted curve at half-maximal effect. An outline of the steps:
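Using parental DT40 (300 cells/well), compounds delivered in DMSO incubate 40 h at 37 C/5% CO2. CellTiter-Glo reagent then stands 30 min at room temperature, and luminescence gives cell viability.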

A short description of test [13]: qHTS assay for identifying genotoxic compounds that show differential cytotoxicity against isogenic chicken DT40 cell lines with known DNA damage response pathways - Rev3 mutant cell line (AID 743014). Also: nearly all actives have a fitted effect of over 55% in size. Also: potency is read from the fitted curve at half-maximal effect.
Test [14] is described as follows: qHTS assay for identifying genotoxic compounds that show differential cytotoxicity against isogenic chicken DT40 cell lines with known DNA damage response pathways - Rad54/Ku70 mutant cell line (AID 743015). Also: nearly all actives have a fitted effect of over 60% in size. Also: potency is read from the fitted curve at half-maximal effect.
The target of test [15] is Androgen receptor (Homo sapiens) (UniProt P10275). Description: qHTS assay to identify small molecule agonists of the androgen receptor (AR) signaling pathway using the MDA cell line (AID 743040; also: nearly all actives have a fitted effect of over 20% in size). An outline of the steps: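 After a 5 h incubation at 37C and 0% CO2, MDA-kb2 reporter cells were dosed with compounds in DMSO and kept 16 h under the same conditions. Luciferase activity was then read as luminescence with ONE-Glo.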

Test [16] is described as follows: qHTS assay to identify small molecule antagonists of the androgen receptor (AR) signaling pathway using the MDA cell line - cell viability counter screen (AID 743041; also: nearly all actives have a fitted effect of over 45% in size). Summed up: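 R1881-driven MDA-kb2 AR-luc cells, 3,000/well, were dosed with library compounds for 16 h; cell health came from CellTiter-Fluor fluorescence in the reporter wells.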
The target in test [17] is Androgen receptor (Homo sapiens) (UniProt P10275). Briefly: qHTS assay to identify small molecule antagonists of the androgen receptor (AR) signaling pathway using the MDA cell line (AID 743042; also: nearly all actives have a fitted effect of over 55% in size). An outline of the steps:
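Antagonist mode: compounds plus R1881 agonist added to MDA-kb2 AR-luc cells, incubated 16 h at 37C. Luciferase reporter luminescence quantified, with multiplexed CellTiter-Fluor readout for cell viability.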

Test [18] in a line: qHTS assay to identify small molecule antagonists of the androgen receptor (AR) signaling pathway - cell viability counter screen (AID 743033; also: nearly all actives have a fitted effect of over 45% in size).
Test [19] is described as follows: qHTS assay to identify small molecule antagonists of the thyroid receptor (TR) signaling pathway - cell viability counter screen (AID 743064). Also: nearly all actives have a fitted effect of over 50% in size. An outline of the steps:
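Rat GH3 pituitary tumor cells stably expressing two TR response elements driving luciferase were plated, rested 4 h, then dosed with library compounds and T3 (1 nM final). After 23.5 h at 37 °C, CellTiter-Fluor was added for 30 min and fluorescence recorded.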

The target of test [20] is Androgen receptor (Homo sapiens) (UniProt P10275). Briefly: qHTS assay to identify small molecule antagonists of the androgen receptor (AR) signaling pathway (AID 743035; active = well fitted inhibition curve with a large enough effect in the signal ratio in the repeat runs, not every such curve was filed as active; the % refers to the signal ratio). An outline of the steps:
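Using qHTS, AR-UAS-bla GripTite HEK293 cells received compound, then R1881, and were cultured 16 h at 37C/5% CO2 before a 2 h room-temperature LiveBLAzer B/G FRET substrate step and fluorescence measurement.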

A number with no mark means an inactive call. Records with an inconclusive call do not appear. The source made the active and inactive calls. Unless noted, calls follow the shape of the dose curve; as a rule, active = well fitted curve in the direction sought with a large enough effect in the repeat runs; inconclusive = weak or mixed curves; inactive = no such curve, though single readings can be large; an effect the other way counts as inactive or inconclusive.
% is scaled to controls: 0 for no effect and ±100 for the full control effect.

Sequence of Androgen receptor (Homo sapiens) (P10275 whole entry, looked up): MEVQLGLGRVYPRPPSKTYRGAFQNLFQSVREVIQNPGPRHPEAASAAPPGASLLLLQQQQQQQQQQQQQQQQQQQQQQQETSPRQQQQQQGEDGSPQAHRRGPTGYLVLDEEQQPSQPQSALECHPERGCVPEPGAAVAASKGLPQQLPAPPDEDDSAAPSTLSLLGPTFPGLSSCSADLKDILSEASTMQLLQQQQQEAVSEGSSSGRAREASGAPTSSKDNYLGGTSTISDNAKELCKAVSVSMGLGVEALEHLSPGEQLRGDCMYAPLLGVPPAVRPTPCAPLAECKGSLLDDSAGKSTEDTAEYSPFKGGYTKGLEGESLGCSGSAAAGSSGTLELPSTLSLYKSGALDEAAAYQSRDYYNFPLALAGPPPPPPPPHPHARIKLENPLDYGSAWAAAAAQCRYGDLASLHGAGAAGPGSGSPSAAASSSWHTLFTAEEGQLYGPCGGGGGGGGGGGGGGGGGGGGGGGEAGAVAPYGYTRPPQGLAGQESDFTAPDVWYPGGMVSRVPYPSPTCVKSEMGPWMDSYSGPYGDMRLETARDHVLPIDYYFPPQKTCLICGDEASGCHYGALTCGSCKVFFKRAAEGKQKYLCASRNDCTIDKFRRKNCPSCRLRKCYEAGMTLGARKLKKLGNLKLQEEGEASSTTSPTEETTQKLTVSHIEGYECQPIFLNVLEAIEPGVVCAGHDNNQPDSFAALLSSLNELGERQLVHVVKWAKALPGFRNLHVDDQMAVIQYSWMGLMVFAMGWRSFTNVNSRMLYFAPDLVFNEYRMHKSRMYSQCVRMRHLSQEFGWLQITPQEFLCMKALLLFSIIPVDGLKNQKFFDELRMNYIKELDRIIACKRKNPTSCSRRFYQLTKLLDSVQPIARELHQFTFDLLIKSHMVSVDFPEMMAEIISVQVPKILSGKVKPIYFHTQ
Sequence of Glucocorticoid receptor (Homo sapiens) (P04150 whole entry, looked up): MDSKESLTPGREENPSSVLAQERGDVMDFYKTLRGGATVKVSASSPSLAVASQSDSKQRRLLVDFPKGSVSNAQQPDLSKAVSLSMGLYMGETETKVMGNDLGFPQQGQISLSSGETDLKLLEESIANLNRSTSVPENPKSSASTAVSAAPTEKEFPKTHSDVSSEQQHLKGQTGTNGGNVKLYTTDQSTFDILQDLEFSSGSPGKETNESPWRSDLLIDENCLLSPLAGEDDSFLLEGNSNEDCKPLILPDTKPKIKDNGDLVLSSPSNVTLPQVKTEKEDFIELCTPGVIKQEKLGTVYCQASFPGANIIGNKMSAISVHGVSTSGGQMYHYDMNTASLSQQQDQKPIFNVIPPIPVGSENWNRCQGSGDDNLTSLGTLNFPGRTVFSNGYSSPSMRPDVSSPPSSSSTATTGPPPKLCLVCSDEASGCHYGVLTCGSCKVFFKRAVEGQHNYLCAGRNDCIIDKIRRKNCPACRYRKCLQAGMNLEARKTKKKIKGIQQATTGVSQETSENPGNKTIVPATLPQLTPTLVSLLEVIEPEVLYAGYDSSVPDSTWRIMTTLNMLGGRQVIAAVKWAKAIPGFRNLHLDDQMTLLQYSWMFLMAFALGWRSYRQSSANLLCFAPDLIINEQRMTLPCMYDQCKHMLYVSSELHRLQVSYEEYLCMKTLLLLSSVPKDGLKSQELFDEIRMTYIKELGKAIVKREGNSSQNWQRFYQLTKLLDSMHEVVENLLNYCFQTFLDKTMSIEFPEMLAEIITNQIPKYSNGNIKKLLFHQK

As to `CC(C)OC(=O)C(C(=O)OC(C)C)=C1SC=CS1`, the call in test [1], in [2], in [3], in [4], in test [5] and in [6] was inactive. The call in [7], in test [8], in test [10], in [11], in test [15] and in test [16] was inactive. Also, the molecule was classed as inactive in test [17]. For the same molecule, the Potency result in test [9] was “inactive”. Further, the Potency in test [12] is 23.7 µM (active); in test [13] it was 26.6 µM (active); in [14], 23.7 µM (active).
`O=C(O)COc1ccc2ccccc2c1`: the call in [1], in test [2], in test [3], in test [4], in test [5] and in test [6] was inactive. The molecule was called inactive in [7], in [8], in test [10] and in [18]. Further, the Potency entry in [9], in [13], in [14] and in test [19] was “inactive” in each case.
For `NC[C@H]1O[C@H](O[C@H]2[C@H](O)[C@@H](O[C@H]3O[C@H](CO)[C@@H](O)[C@H](N)[C@H]3O)[C@H](N)C[C@@H]2N)[C@H](N)[C@@H](O)[C@@H]1O`, the molecule was classed as inactive in [1], in test [2], in test [3], in test [4], in [5] and in [6]. In addition, the outcome in [7], in test [8], in test [10], in test [11], in [18] and in [16] was inactive. Further, the Potency entry in [9], in test [12], in [13], in [14] and in test [19] was “inactive” each time.
Turning to `CCCc1ccc(O)c(OC)c1`, the molecule was called inactive in test [1], in test [2], in test [3], in test [4], in [5] and in test [6]. The molecule was classed as inactive in test [7], in test [8], in test [10], in test [11], in test [18] and in [16]. Moreover, the Potency entry in test [9], in test [12], in test [13], in test [14] and in test [19] was “inactive” throughout.
For the molecule `O=C(O)CCC(=O)Nc1ccc(S(=O)(=O)Nc2nccs2)cc1`, in test [1], the fluorescence, % of fluorescein was 0.032% [at 18.6 µM]. The fluorescence, % of fluorescent control in test [2] was -0.0604% [at 18.6 µM]; in test [4] it was 0.0244% [at 18.6 µM]; in [6], -0.0059% [at 18.6 µM]; in test [8], -0.0217% [at 18.6 µM]. Further, the activity change in test [3] was 0.0309% [at 18.6 µM]. Also, the fluorescence, % of Rose Bengal in [5] was 0.477% [at 18.6 µM]. The fluorescence, % of fluorescein control in test [7] is 0.022% [at 18.6 µM]. The Potency entry in test [9], in [12], in test [14] and in [19] was “inactive” throughout. Moreover, the call in [10], in test [11] and in test [18] was inactive.
For `CCCCN=C(N)N=C(N)N`, the call in test [1], in test [2], in test [3], in test [4], in test [5] and in test [6] was inactive. For the same molecule, the result in [7], in [8], in [10], in test [11], in test [18] and in [16] was inactive. The Potency entry in [9] and in [19] was “inactive” in each case.
On to `C[C@H]1COc2c(C3(N)CC3)c(F)cc3c(=O)c(C(=O)O)cn1c23`, for which the outcome in [1], in test [2], in test [3], in test [4], in test [5] and in [6] was inactive. Moreover, the outcome in test [7], in test [8], in test [10], in test [11] and in test [16] was inactive. For the same molecule, the Potency entry in test [9], in [12], in test [13], in test [14] and in test [19] was “inactive” throughout.
On to `CCOC(=O)c1ccc(N(C)C)cc1`, for which the molecule was called inactive in test [1], in test [2], in test [3], in test [4], in test [5] and in [6]. The molecule was called inactive in test [7], in test [8], in test [10] and in test [18]. In addition, the Potency result in test [9], in [12] and in test [14] was “inactive” throughout.
In the case of `O=C(CCBr)N1CCN(C(=O)CCBr)CC1`, the molecule was called inactive in test [1], in [2], in [3], in [4], in [5] and in test [6]. Moreover, the molecule was classed as inactive in test [7], in [8], in test [10], in test [11] and in test [18]. For the same molecule, the Potency result in [9], in [12], in test [13], in [14] and in test [19] was “inactive” in each case.
As for `CC(=O)OC1CCC(C(C)(C)C)CC1` (stereo not given), the outcome in test [1], in [2], in test [3], in test [4], in test [5] and in test [6] was inactive. Besides, the result in test [7], in test [8], in test [10], in [11], in [18] and in [20] was inactive. For the same molecule, the molecule was classed as inactive in test [15], in test [16] and in test [17]. The Potency result in test [9], in test [12], in [13], in [14] and in [19] was “inactive” each time.
For `CCCC(C)C(O)CC` (stereo not given), the result in test [1], in [2], in [3], in test [4], in [5] and in test [6] was inactive. Moreover, the result in [7], in test [8], in [10], in test [11], in test [18] and in test [16] was inactive. For the same molecule, the Potency entry in test [9], in test [12], in test [13], in test [14] and in [19] was “inactive” each time.
On to `CCCCCCCCCCCC(C)=O`, for which the outcome in test [1], in [2], in [3], in [4], in test [5] and in test [6] was inactive. Moreover, the molecule was called inactive in test [7], in test [8], in [10], in [11] and in [16]. The Potency entry in test [9], in test [12], in [13], in test [14] and in test [19] was “inactive” in each case.
For `Cc1ccccc1OCC(=O)O`, the result in test [1], in test [2], in [3], in test [4], in test [5] and in [6] was inactive. For the same molecule, the outcome in [7], in test [8], in [10], in [18] and in test [16] was inactive. The Potency result in [9], in test [12], in test [13] and in test [14] was “inactive” in each case.
Take `O=C(O)CCCCCCCCCC(=O)O`: the molecule was classed as inactive in test [1], in test [2], in test [3], in [4], in test [5] and in [6]. Further, the molecule was called inactive in test [7], in test [8], in test [10], in [11], in test [18] and in [15]. The molecule was classed as inactive in test [16] and in test [17]. Moreover, in test [9], the Potency entry was “inactive”. Moreover, the results for the Potency in test [12], in test [13] and in test [14] were 30.6 µM (active), 34.4 µM (active) and 27.3 µM (active), respectively.
`C=CCN1CCc2nc(N)sc2CC1`: the molecule was called inactive in [1], in test [2], in test [3], in [4], in test [5] and in test [6]. Also, the result in [7], in [8], in test [10], in test [11], in [18] and in test [20] was inactive. Besides, the molecule was called inactive in test [15], in test [16] and in test [17]. Also, the Potency entry in test [9], in test [12], in test [13], in test [14] and in test [19] was “inactive” throughout.
